Laboratory results taken from the supplement of paper PMC10338343.
± gives the standard deviation. Whole data set: some 3,700 sequences, median “pre-steady-state target cleavage rate” near 0.02, cut for the highest 2% near 0.23. Many of the other results were omitted from the sample, so the highest values are more common in it than they were.

Test system: MILI (PIWIL2) piRISC loaded with Kctd7 piRNA (26 nt)
Assay: pre-steady-state target cleavage rate (min^-1); MIWI and MILI are mouse PIWI proteins and EfPiwi is from a freshwater sponge; tags in brackets are library labels; higher = faster piRNA-guided slicing of the target
Details: guide: Kctd7 piRNA 5'p-UGUUAAUCUCUCAGAGAAGGUGACAG; auxiliary factor: 500 nM mouse GTSF1
Method: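 Cleave-'n-Seq: a library of target RNAs (target site embedded in constant flanks, ACAGCATTCCGCGTTAGTGATATCCG... 5' flank; DNA-blocked outside the site) at 0.1 nM was incubated with 1 nM active mouse MILI or MIWI piRISC (synthetic 5'-monophosphorylated piRNA guide) with or without 500 nM mouse GTSF1 at 33 °C for 1 min to 16 h. Uncleaved targets were sequenced and normalised to non-target controls, and the pooled three trials were fitted to a burst-and-steady-state model to give the pre-steady-state cleavage rate (min^-1; k3 is constrained to at most 1e-4). Sequence is the target site only; target names encode pairing extent (gX:gY) and contiguous / 1-mismatch / 2-mismatch / bulge geometry. Fits with R² ≤ 0 are excluded.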

Row | Sequence | pre-steady-state target cleavage rate
1 | UAGUGUGUCAGCUUCUGUGAGAGAUUAACA | 0.129 ± 0.013
2 | UAGUGUGUCACCUUCUCUGAGAGCAUUAACA | 0.17 ± 0.022
3 | UAGUGACUCACCUUCUCUGAGAGUUUUACA | 0.0214 ± 0.01
4 | UAGUGACACACCUACUCUGAGACAUUAACA | 0.0243 ± 0.0072
5 | UAGUGAGUCACCUUCUCUGAGAGAUUUAACA | 0.225 ± 0.04
6 | UAGUGAGUGACCUUCUCUGAGAGAUUAUGA | 0.0378 ± 0.011
7 | UAGUCUGUCACCAACUCUGAGAGAUUAAGA | 0.047 ± 0.0083
8 | UAGUGACAGACCUUCUCUGAGACGAUUAACA | 0.0176 ± 0.0081
9 | UAGUGAGUCACCUUCUGUGUGAGAUUAACA | 0.0434 ± 0.0067
10 | UAGUGUGUCACCUACUCUGAGAGAUUAUGA | 0.0343 ± 0.015
11 | UAGUGAGUCACCUUCCUCUGAGAGAUUAACA | 0.148 ± 0.019
12 | UAGUGAGUCACCUUCUCUGUGAGAUAAACA | 0.0242 ± 0.0096
13 | UAGUCAGUCACCUUCUCUGAGAGAUUAACA | 0.249 ± 0.016
14 | UAGUCUGUCACCUUCUGCUGAGAGAUUAACA | 0.0816 ± 0.013
15 | UAGUGUGUCUCCUUCUCUGAGACAUUAACA | 0.00482 ± 0.0038
16 | UAGUCUGUCACCUUCAGAGAGAGAUUAACA | 0.0227 ± 0.0099
17 | UAGUGAGAUCACCUUCUCUGAGAGAUUAACA | 0.178 ± 0.015
18 | UAGUGUGUCACCUUCUCUGAGAGAUUAAGA | 0.145 ± 0.036
19 | UAGUGAGUCACCUUCUCUCUGAGAUUAACA | 0.0118 ± 0.0043
20 | UAGUGACAGUCAUUCUCUGAGAGAUUAACA | 0.00865 ± 0.0029
21 | UAGUCUGUCACCUUCUCUAAGAGAUUAACA | 0.138 ± 0.0097
22 | UAGUGUGACACCAUCUCUGAGAGAUUAACA | 0.137 ± 0.011
23 | UAGUGUGUCAGGUUCUCUGAGAGAUUAUGA | 0.00789 ± 0.0035
24 | UAGUCUGUCACCUUCUCUGAGAGUUAAACA | 0.328 ± 0.096

Row | Sequence | pre-steady-state target cleavage rate
25 | UAGUCUGUCACCUUCUCUGAGAGGUUAACA | 0.198 ± 0.025
26 | UAGUCUGUCACCUUCAUCUGAGAGAUUAACA | 0.204 ± 0.052
27 | UAGUGAGUCACCUUCCCUGAGAGAUUAACA | 0.394 ± 0.074
28 | UAGUCUCUCACCAUCUCUGAGAGAUUAACA | 0.0256 ± 0.0069
29 | UAGUGACUCACCUUCUCGAGAGAUUAACA | 0.02 ± 0.0065
30 | UAGUGAGUCACCUUCUUGAGAGAUUAACA | 0.0386 ± 0.014
31 | UAGUCUGUCAACCUUCUCUGAGAGAUUAACA | 0.0716 ± 0.011
32 | UAGUGAGUCACCUUCUCUGAGAGAUUAAGA | 0.219 ± 0.035
33 | UAGUCUGUCACCUUCUUCUGAGAGAUUAACA | 0.0864 ± 0.021
34 | UAGUGUGUCACCUACUCUGAGAGAUUAUCA | 0.239 ± 0.049
35 | UAGUCUGUCACCUUCUCUGAGAAAUUAACA | 0.143 ± 0.018
36 | UAGUCUGUCACCUUCUUUGAGAGAUUAACA | 0.259 ± 0.019
37 | UAGUGAGUCACCUUCUCUGAGAGAUUGACA | 0.208 ± 0.042
38 | UAGUGUGUCACCUUCUCUGUGAGUUUAACA | 0.0386 ± 0.0085
39 | UAGUCUGUCACCCUCUCUGAGAGAUUAACA | 0.238 ± 0.018
40 | UAGUGUGUCACCUUCUCUGAGAGAUUCACA | 0.239 ± 0.049
41 | UAGUGACUCACCUUCUCUGAGAGAUUAAAA | 0.0677 ± 0.02
42 | UAGUGACUCACCUUCUGUGAGAGUUUAACA | 0.0308 ± 0.01
43 | UAGUGACAGACGUUCUCUCAGAGAUUAACA | 0.0137 ± 0.0054
44 | UAGUGACACACCUUCUCAGAGAGAUUAUGA | 0.0269 ± 0.01
45 | UAGUCUGUCACCUUCUCUGAGAGAUUAACG [g2:g26:cont:t1G] | 0.196 ± 0.011
46 | UAGUGACACACCUUCUCUGAGAGAUUUUCA | 0.064 ± 0.02
47 | UAGUGACAGUGCUUCUCCGAGAGAUUAACA | 0.0082 ± 0.0034
48 | UAGUGUGCACCUUCUCUGAGAGAUUAACA | 0.196 ± 0.024

Row | Sequence | pre-steady-state target cleavage rate
49 | UAGUGAGUCACCUUCUCUGAGAGAUUAACG [g2:g24:cont:t1G] | 0.284 ± 0.021
50 | UAGUGAGUCACCUUCUCUGCGAGAUUAACA | 0.0952 ± 0.015
51 | UAGUCUGUCACCUUCUCUGAGAGACUUAACA | 0.145 ± 0.024
52 | UAGUGUGUCACCUUCUCUGAGAGAUUACCA | 0.197 ± 0.037
53 | UAGUGUGUCACCUGCUCUGAGAGAUUAACA | 0.157 ± 0.012
54 | UAGUGAGACACCUUCUCUGAGAGAUUAACA | 0.185 ± 0.011
55 | UAGUGUGUCACCUUCUCUGAGAGAGUAACA | 0.287 ± 0.056
56 | UAGUGACUCACCUUCUCUGAGAGAUUCAACA | 0.221 ± 0.035
57 | UAGUGAGUCACCUUCUCUGAGAGAUUACCA | 0.251 ± 0.05
58 | UAGUCUGUCACCUUCUCUGAGAGAUUAACU [g2:g26:cont:t1U] | 0.244 ± 0.026
59 | UAGUCUGUCACCUUCUCUGAGAGAUUAACA [g2:g26:cont:t1A] | 0.22 ± 0.013
60 | UAGUGAGUCACCUUCUCUGAGAUAUUAACA | 0.115 ± 0.017
61 | UAGUGUGUCACCUUCUCUGAAAGAUUAACA | 0.0569 ± 0.011
62 | UAGUCUUGUCACCUUCUCUGAGAGAUUAACA | 0.341 ± 0.058
63 | UAGUGAGUCACCUUCUCUGAGAGAGUAACA | 0.239 ± 0.063
64 | UAGUGAGUCACCUUCUCUGAGAGAAUUACA | 0.105 ± 0.048
65 | UAGUGAGUCACCUUCUCUGAGAGAUUAAACA | 0.33 ± 0.049
66 | UAGUGUGUCACCUACUCUGAGACAUUAACA | 0.0742 ± 0.019
67 | UAGUGAGUCACCUUCUCUGAGAGAUUAAUA | 0.217 ± 0.03
68 | UAGUCUGUCUCCUUCUCUGAGAGAUUAAGA | 0.054 ± 0.012
69 | UAGUGAGUCACCUUCUCUGAGAGAUUAACU [g2:g24:cont:t1U] | 0.288 ± 0.038
70 | UAGUGUGUCACCUUCUCUGAGAGAGUUAACA | 0.259 ± 0.046
